In the library only some 8.5% were active in any assay of this set; here they are far more common.
Sfp PPTase inh: Sfp phosphopantetheinyl transferase inhibition. actives 3.5% (n = 310,000). AID 1490. Potency, µM, for inactives: largest response in the series, negative = inhibition, hits mostly inhibitors. Biochemical Sfp PPTase activity, qHTS;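 further: the enzyme is Sfp with the accession as filed and its product quenches rhodamine fluorescence; potency means the concentration at half of the fitted maximal effect; 0% = enzyme reaction without inhibitor and -100% = no enzyme wells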
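Buffer: 50 mM Hepes-Na pH 7.6, 10 mM MgCl2, 0.01% Nonidet P-40, 0.01% BSA. Enzyme 15 nM, pre-exposed to compound 15 min; substrates then added and fluorescence change tracked over 30 min.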
GoLoco inh red: inhibitors of human Gai1-RGS12 GoLoco interaction (red fluorophore); Gai1:RGS12 GoLoco peptide FP, rhodamine, 10 min; actives 0.44% (n = 230,000); AID 880; Potency, µM (titrated, usually from 61.6 µM), inactives show at the top dose activity, negative = inhibition, most hits filed as inhibitors; active means well fitted inhibition curve with a large enough effect, not every such curve was filed as active; inactive means no such curve, though single readings can be large or run the other way; further: potency means the concentration at half of the fitted maximal effect; nearly all actives have a fitted effect of over 30% in size
Target sequence (P63096 whole entry, looked up): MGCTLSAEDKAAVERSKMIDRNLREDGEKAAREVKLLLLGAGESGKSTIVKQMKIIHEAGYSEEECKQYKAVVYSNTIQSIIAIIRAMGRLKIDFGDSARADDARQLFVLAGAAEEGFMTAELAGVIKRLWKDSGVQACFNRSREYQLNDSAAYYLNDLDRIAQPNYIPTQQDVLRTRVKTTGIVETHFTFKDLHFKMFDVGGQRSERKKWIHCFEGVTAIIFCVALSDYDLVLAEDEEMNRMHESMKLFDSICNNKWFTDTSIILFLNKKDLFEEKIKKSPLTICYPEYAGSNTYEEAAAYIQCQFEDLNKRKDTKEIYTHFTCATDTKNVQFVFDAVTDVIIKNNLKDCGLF
NPSR antag: neuropeptide S receptor (human) antagonism, cAMP | Potency, µM (top dose mostly 38.3 µM), inactives show at the top dose activity change, negative = inhibition, most hits filed as inhibitors | AID 1461 | CHO-NPSR cells, cAMP TR-FRET, antagonist mode | actives 1% (n = 220,000) | Q6W5P4; further: potency means the concentration at half of the fitted maximal effect; nearly all actives have a fitted effect of over 50% in size
Target sequence (Q6W5P4 whole entry, looked up): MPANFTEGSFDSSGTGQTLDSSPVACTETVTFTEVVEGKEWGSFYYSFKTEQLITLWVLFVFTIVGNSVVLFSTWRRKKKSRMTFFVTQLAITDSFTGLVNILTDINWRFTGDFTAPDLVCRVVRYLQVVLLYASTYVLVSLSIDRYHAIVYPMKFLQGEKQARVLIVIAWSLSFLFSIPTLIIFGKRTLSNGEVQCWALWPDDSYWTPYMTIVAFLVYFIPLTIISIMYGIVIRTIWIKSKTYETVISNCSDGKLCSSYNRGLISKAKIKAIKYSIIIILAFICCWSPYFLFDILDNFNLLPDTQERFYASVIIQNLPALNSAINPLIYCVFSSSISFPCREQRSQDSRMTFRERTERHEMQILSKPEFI
FBPA coupling cs: counter-screen for Giardia aldolase inhibitors: coupling enzyme system. coupling enzyme system counterscreen, AmpLite Red fluorescence. activity change, negative = inhibition, % at 58.2 µM, hits read low. actives 0.67% (n = 290,000). AID 2472; in the data active means activity change below about -30%
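Counterscreen of the coupled detection system alone, without aldolase: glyceraldehyde-3-phosphate coupling enzymes plus AmpLite Red readout. Compounds at 57.5 uM final, 10 min RT preincubation, 20 min RT reaction, fluorescence 525/598 nm.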
JMJD2E inh: blocks human JMJD2E demethylase activity. B2RXH2. JMJD2E catalytic domain, FDH-coupled NADH fluorescence (FDH is formaldehyde dehydrogenase). Potency, µM (series often up to 57.1 µM), for the others: top-dose activity change, negative = inhibition, hits mostly inhibitors. actives 1.6% (n = 230,000). AID 2147; active means well fitted inhibition curve with a large enough effect, not every such curve was filed as active; inconclusive means small, poorly fitted or top-dose-only effect, or another doubt; inactive means no such curve, though single readings can be large or run the other way;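 further: potency means the concentration at half of the fitted maximal effect; 0% = wells with enzyme and -100% = buffer wells without enzyme; nearly all actives have a fitted effect of over 50% in size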
ALDH1A1 inh: blocks purified human ALDH1A1 activity | P00352 | Purified ALDH1A1, NADH fluorescence, propionaldehyde substrate | Potency, µM (highest dose often 75.3 µM), for inactives: at the top dose activity, negative = inhibition, most hits filed as inhibitors | actives 7.3% (n = 220,000); active means well fitted inhibition curve with a large enough effect, not every such curve was filed as active; inconclusive means small, poorly fitted or top-dose-only effect, or another doubt; inactive means no such curve, though single readings can be large or run the other way;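 further: potency means the concentration at half of the fitted maximal effect; plate controls were no enzyme wells and a reference inhibitor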
The depositor's hits bear a star; ? = inconclusive; . = not tested or not shown; [ ] = another dose, or the depositor's remark. Unless noted, the call rests on the fitted dose curve; in most records, active means well fitted curve in the direction sought with a large enough effect; inconclusive means small, poorly fitted or top-dose-only effect, or another doubt; inactive means no such curve, though single readings can be large; an effect the other way counts as inactive or inconclusive. Unless noted, on the % scale 0 is the no-effect control and ±100 the full control effect.

SMILES	Sfp PPTase inh	GoLoco inh red	NPSR antag	FBPA coupling cs	JMJD2E inh	ALDH1A1 inh
O=C(Cl)OCc1ccccc1	.	0%	.	.	.	?
CCCN(CCC)c1c([N+](=O)[O-])cc(S(N)(=O)=O)cc1[N+](=O)[O-]	14%	.	.	-7	.	.
NCC(O)c1cc(O)c(O)cc1F (stereo unspecified)	.	5%	?	.	14µM*	-8%
C/C=C1/C2C=C(C)CC1(N)c1ccc(=O)[nH]c1C2 (stereo unspecified)	7%	17%	.	3	.	3%
CCNC(=O)[C@H]1O[C@@H](n2cnc3c(N)ncnc32)[C@H](O)[C@H]1O	.	9%	9%[46.1 µM]	.	3%	7%
COc1ccc2c3c1OC1C[C@@H](O)C=C[C@@]31CCN(C)C2 (stereo partly specified)	13%	0%	.	0	3%	-3%
CCCCCOc1ccc(C)cc1CN(CCCl)CCCl	?	9%	?	-5	-26%	20µM*
C=CCn1c(O)c(/C(C)=N/NC(=S)Nc2ccccc2)c(=O)[nH]c1=O	35µM*	-6%	20%	2	?	.
CN(C)C1C(=O)C(C(N)=O)=C(O)C2(O)C(=O)C3=C(O)c4c(O)cccc4C(C)(O)C3CC12 (stereo unspecified)	-1%	.	.	-19	.	.
CC/C(=N\Nc1cccc2ccccc12)c1c(O)[nH]c(=O)[nH]c1=O	?	18%	10%	-10	?	14µM*
COC(=O)[C@]1(C)C[C@H]1[C@H](NP(=O)(c1ccccc1)c1ccccc1)c1ccccc1	-1%	-8%	13µM*	2	8%	5%
ClCCCl	.	5%	.	.	.	?
COc1cc(C2c3cc4c(cc3C(OC(C)=O)[C@H]3COC(=O)C23)OCO4)cc(OC)c1OC (stereo partly specified)	?	-6%	.	-8	-11%	-6%
CC(=O)Nc1cccc([As](=O)(c2cccc(NC(C)=O)c2)c2cccc(NC(C)=O)c2)c1	21%	5µM*	1%[7.67 µM]	3	-2%	.
O=C(O)/C=C(\CC(=O)O)C(=O)O	-3%	-1%[14.2 µM]	.	1	?	0%[13.5 µM]
Nc1nc(=S)c2ncn([C@H]3O[C@@H](CO)[C@@H](O)[C@@H]3O)c2[nH]1	11µM*	-1%[21.6 µM]	.	2	-11%[25.5 µM]	?
CN(CC(=O)O)C(=O)[C@H](Cc1ccccc1)NC(=O)[C@@H](CCCN=C(N)N)NC(=O)[C@@H](N)Cc1ccc(O)cc1	8%	.	.	3	.	.
CC(C)C(CCN1C(=O)c2ccccc2C1=O)c1ccco1 (stereo unspecified)	-15%	5%	-14%[46.1 µM]	1	-4%	22µM*
CCCCN1C(=O)/C(=C\c2ccco2)C(=O)N(CCc2ccccc2)C1=O	?	134%	-27%[46.1 µM]	0	-6%	3%
C[C@](O)(CS(=O)(=O)c1ccc(F)cc1)C(=O)Nc1ccc(C#N)c(C(F)(F)F)c1	12%	.	.	.	.	.
CCC(C)NC(=O)c1c(N)n(CC2CCCO2)c2nc3ccccc3nc12 (stereo unspecified)	-15%	4%	3%[7.67 µM]	-40*	?	?
Cc1ccc(-n2nc(C)c3c2OC(N)=C(C#N)C3c2cccs2)cc1 (stereo unspecified)	6%	1%	-5%[46.1 µM]	2	-2%	13µM*
Cc1[nH]n(-c2ccccc2)c(=O)c1C(c1ccc([N+](=O)[O-])cc1)c1c(C)[nH]n(-c2ccccc2)c1=O	-11%	-8%	?	-4	-7%	13µM*
Cc1cc(C)cc(N2C(=O)NC(=O)/C(=C\C=C\c3ccco3)C2=O)c1	45µM*	95%	10µM*	5	-14%	?
CCOC(=O)c1c(C)n(COCCO)c2ccc(O)cc12	0%	-1%	9%[7.67 µM]	0	-22%	2%
SMILES	Sfp PPTase inh	GoLoco inh red	NPSR antag	FBPA coupling cs	JMJD2E inh	ALDH1A1 inh
CCc1ccc(N2NC(=O)/C(=C/C=C/c3ccco3)C2=O)cc1	4%	21%	-32%	3	1%	3.2µM*
CCS(=O)(=O)N1N=C(c2cccc(NS(C)(=O)=O)c2)CC1c1ccccc1 (stereo unspecified)	-4%	229%	-19%	1	?	13µM*
CCN1C(=O)NC(=O)/C(=C\c2cn(CC(=O)N3CCCC3)c3ccccc23)C1=O	56µM*	.	.	2	.	.
O=c1[nH]c(=S)[nH]c(O)c1N=Nc1ccc(-c2ccccc2)cc1[N+](=O)[O-]	79µM*	-1%	-22%	4	-2%	?
O=S1(=O)N(CCN2CC=C(c3c[nH]c4cc(F)ccc34)CC2)c2cccc3c2N1CCC3	.	15%	?	.	16µM*	25µM*
COC(=O)C1(C)C=C2C(=C(C)C(=O)C2C)CN1 (stereo unspecified)	7%	-22%	.	-6	?	?
N#CC(c1ccc(Cl)nn1)c1c(F)cccc1Cl (stereo unspecified)	-1%	6%	-5%	3	2%	14µM*
CC(C)[C@]1(O)[C@@H](OC(=O)c2ccc[nH]2)[C@]2(O)[C@@]3(C)C[C@@]4(O)O[C@@]5([C@H](O)[C@@H](C)CC[C@]35O)[C@]2(O)[C@]41C	.	1%[14.2 µM]	.	.	.	3%[13.5 µM]
Cc1ccsc1C(=O)C1CCCN(Cc2ccccc2O)C1 (stereo unspecified)	8%	3%	11%	0	-1%	-2%
CC(=O)n1cc(C=C2C(=O)NC(=O)NC2=O)c2ccccc21	22µM*	.	.	0	.	.
CCc1ccc2c(CN3CC=C(c4ccccc4)CC3)cc(=O)oc2c1	0%	11%	-8%	9	14µM*	-15%
CCN(CCCl)Cc1ccccc1Br	.	13%	4%[46.1 µM]	.	3%	-5%
COc1ccc(N=Nc2c(O)[nH]c(=S)[nH]c2=O)cc1	-27%	51%	-34%	3	-5%	-3%
N#Cc1ccc(CN2CC[C@@]3(CCCNC3)C2)cc1	5%	1%	.	-1	.	-8%
CC(C)(C)CC(C)(C)c1ccc(O)cc1	28%	.	.	.	.	.
COc1cccc(CN2CCCCC2c2cccnc2)c1 (stereo unspecified)	-17%	-9%	-15%[46.1 µM]	2	?	32µM*
COc1ccc(NC(=O)N2CCC3(CC2)OCCO3)cc1OC	3%	4%	6%	-2	-4%	16%
C[n+]1ccc(-c2ccncc2)cc1	-6%	10µM*	6%[46.1 µM]	2	-1%	-3%

Screening results as filed in PubChem BioAssay.
